Results from PubChem BioAssay (NCATS).
Results filed as inconclusive are left out. Active and inactive are the calls of the source. Unless noted, the call rests on the fitted dose curve; in most records, active means well fitted curve in the direction sought with a large enough effect; inconclusive means small, poorly fitted or top-dose-only effect, or another doubt; inactive means no such curve, though single readings can be large; an effect the other way counts as inactive or inconclusive.

Tests used:
[1] = Quantitative high throughput screen for delayed death inhibitors of the malarial parasite plastid, 96 hour incubation (AID 488745); further: nearly all actives have a fitted effect of over 70% in size; further: potency means the concentration at half of the fitted maximal effect
Outline: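 Infected erythrocytes were added to compound in Albumax-supplemented RPMI 1640 at 0.1% parasitemia and 2% hematocrit (final), incubated 96 h at 37 C under 5% CO2, then luciferase reagent was added and luminescence measured.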

[2] = Quantitative high throughput screen for delayed death inhibitors of the malarial parasite plastid, 48 hour incubation (AID 488752); further: nearly all actives have a fitted effect of over 65% in size; further: potency means the concentration at half of the fitted maximal effect
Outline: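 Readout is firefly luciferase luminescence from a reporter integrated into the parasite genome, with lower signal taken as inhibited growth. Infected red cells (0.1% parasitemia, 2% hematocrit final) are cultured with compound for one 48 h cycle at 37 C.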

[3] = target: Thioredoxin reductase 1, cytoplasmic (Rattus norvegicus) (UniProt O89049); test: qHTS Assay for Substrates of Mammalian Selenoprotein Thioredoxin Reductase 1 (TrxR1) (AID 488772);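 further: NADPH fluorescence in the first read after selenite addition and not the 8 min delta; series mostly up to about 57 µM; 0% is about no effect; a drop in NADPH fluorescence below the no-compound background marks a TrxR1 substrate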
Outline: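 Quantitative HTS in Tris-HCl buffer at pH 7.5 with EDTA and Tween-20, using rat TrxR1, 400 uM NADPH and 400 uM selenite (final). A fall in initial NADPH fluorescence relative to background marked substrate behaviour.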

[4] = target: Thioredoxin reductase 1, cytoplasmic (Rattus norvegicus) (UniProt O89049); test: qHTS Assay for Inhibitors of Mammalian Selenoprotein Thioredoxin Reductase 1 (TrxR1) (AID 488773); settings: Potency: inhibition;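 further: drop in NADPH fluorescence over an 8 min run after selenite addition; series mostly up to about 57 µM; on the % scale 0 is the no-effect control and ±100 the full control effect; nearly all actives have a fitted effect of over 40% in size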
Outline: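 Steps: enzyme (90 nM) plus NADPH (400 uM final), 5 min at ~22 deg C; compound added, 15 min; selenite (400 uM final) added; fluorescence followed for 8 min. Concentration-response curves derived from the normalized delta values.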

[5] = target: Flap endonuclease 1 (Homo sapiens) (UniProt P39748); test: qHTS Validation Assay for the Inhibitors of Human Flap endonuclease 1 (FEN1) (AID 488816); further: on the % scale 0 is the no-effect control and ±100 the full control effect
Outline: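 Readings taken at 0 and 15 min after starting the reaction with 50 nM (final) substrate supplied the signal. Compounds had first sat with 10 nM FEN1 reagent for 15 min at room temperature. Values come from Hill-equation concentration-response fits.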

[6] = target: M-phase phosphoprotein 8 (Homo sapiens) (UniProt Q99549); test: qHTS Validation Assay for Inhibitors for MPP8 Chromodomain Interactions with Methylated Histone Tails (AID 488949); further: top concentration of the series differs between compounds; on the % scale 0 is the no-effect control and ±100 the full control effect; nearly all actives have a fitted effect of over 55% in size
Outline: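 MPP8 (50 nM) was pre-bound to 50 nM biotinylated H3(1-18)K9me3 peptide in PBS pH 7.4 with 0.01% Tween-20. Compounds were then added for 30 min at room temperature, and complex disruption was read by AlphaScreen with streptavidin donor and nickel-chelate acceptor beads.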

[7] = target: Chromobox protein homolog 1 (Homo sapiens) (UniProt P83916); test: qHTS Validation Assay for Inhibitors of HP1-beta Chromodomain Interactions with Methylated Histone Tails (AID 488953); further: nearly all actives have a fitted effect of over 50% in size; further: potency means the concentration at half of the fitted maximal effect
Outline: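 50 nM HP1-beta + 50 nM biotin-H3(1-18)K9me3, PBS pH 7.4, 0.01% Tween-20, 30 min RT; compound added, 30 min RT; AlphaScreen beads 10 ug/mL final, 30 min dark; luminescence read.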

[8] = target: Methanococcus maripaludis chaperonin (MmCpn) (UniProt Q6LX38); test: High-Throughput Screening for Modulators of Cytosolic Chaperonin Activity: MmCpn Primary Screen (AID 488978);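 further: 50 nM MmCpn enzyme hydrolysing 30 µM ATP at 37 °C; 0% is about no effect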
Outline: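 MmCpn at 50 nM final was preincubated 5 min at RT with compound. ATP was then added at 30 uM final for 10 min at 37 C. ADP formed was detected by Transcreener HTRF (665/590 nm).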

[9] = target: Transient receptor potential cation channel subfamily V member 1 (Homo sapiens) (UniProt Q8NER1); test: HTS Assay for Compounds that Act as Enhancers of the Vanilloid Receptor 1 (AID 488979); further: 0% is about no effect
Outline: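 Calcium influx kinetics via Fluo-8 (480/520 nm) in TRPV1-expressing cells, 2000/well cultured overnight at 35.5C. Compound-alone read 3 min (agonist phase), followed by EC20 capsaicin challenge for 2 min (enhancer phase).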

[10] = target: Thyrotropin receptor (Homo sapiens) (UniProt P16473); test: qHTS Assay for Antagonists of the Thyroid Stimulating Hormone Receptor (AID 488980); further: series mostly up to about 58 µM; 0% is about no effect
Outline: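 TSHR-transfected HEK293 cells (2000/well) in HEPES-buffered HBSS with 70 uM RO 20-1724 were stimulated with 4 nM TSH (EC80, final) in the presence of compound. cAMP was measured by HTRF competition after lysis and 30 min at RT.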

[11] = target: D(1A) dopamine receptor (Homo sapiens) (UniProt P21728); test: HTS Assay for Allosteric Agonists of the Human D1 Dopamine Receptor: Primary Screen for Agonists (AID 488981); further: 0% is about no effect
Outline: (§1)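 Calcium flux in an inducible, force-coupled HEK293 Trex D1 line (overnight at 30 C): agonist mode is the 180 s kinetic read after compound; potentiator mode is the following 180 s read after dopamine at EC20.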

[12] = target: D(1A) dopamine receptor (Homo sapiens) (UniProt P21728); test: HTS Assay for Allosteric Agonists of the Human D1 Dopamine Receptor: Primary Screen for Potentiators (AID 488982); further: 0% is about no effect
Outline: as §1

[13] = target: D(1A) dopamine receptor (Homo sapiens) (UniProt P21728); test: HTS Assay for Allosteric Agonists of the Human D1 Dopamine Receptor: Primary Screen for Antagonists (AID 488983);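 further: calcium flux response to an EC80 dopamine challenge measured with no-wash dye; nearly all actives have a fitted effect of over 65% in size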; further: potency means the concentration at half of the fitted maximal effect
Outline: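 Cells are induced with tetracycline and incubated overnight at 30 C, then loaded with calcium dye for 30 to 90 minutes at room temperature. Compound addition is followed by a 180 s read, then an EC80 dopamine addition and another 180 s read.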

[14] = Validation screen for small molecules that induce genotoxicity in human embryonic kidney (HEK293T) cells expressing luciferase-tagged ELG1 (AID 493106); further: potency means the concentration at half of the fitted maximal effect
Outline: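 Luminescence from an ELG1-luciferase fusion serves as the read-out, rising when genetic stress elevates ELG1 protein. HEK293T reporter cells (2,000 per well) received 23 nL compound, incubated 16 hr at 37 °C, then ONE-Glo for 30 min at room temperature.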

[15] = target: Thyrotropin-releasing hormone receptor (Homo sapiens) (UniProt P34981); test: qHTS for Small Molecule Agonists and Allosteric Enhancers of Human TRH Receptor: Validation Screen for Agonists (AID 493127;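 active means calcium activation more than 3 SD above the typical response in the agonist read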;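 further: intracellular calcium rise by fluo-8 fluorescence before TRH EC20 addition; 0% is about no effect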); settings: TRH receptor agonist cell assay; at 2 µM; stronger effect = higher value
Outline: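 Cells 2000/well, 10% FCS, 18 h 33.5C/5% CO2 → fluo-8 Ca dye, RT 30 min–1.5 h → FDSS baseline 10 × 1 s → compound added → 230 cycles (1 s/cycle) agonist mode. TRH controls.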

[16] = qHTS for Inhibitors of Cell Surface uPA Generation: Validation Assay (AID 493164); further: 0% is about no effect
Outline: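 RAW 264.7 cells (4000/well) were plated overnight, then exposed for 18 h at 37 C, 5% CO2 to compounds in a 7-point 1:5 titration (2.45 nM–38.3 uM final). Intracellular ATP was read by ATP-Lite luminescence.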

[17] = target: ATPase family AAA domain-containing protein 5 (Homo sapiens) (UniProt Q96QE3); test: Validation screen for small molecules that inhibit ELG1-dependent DNA repair in human embryonic kidney (HEK293T) cells expressing luciferase-tagged ELG1 (AID 493107); further: nearly all actives have a fitted effect of over 70% in size; further: potency means the concentration at half of the fitted maximal effect
Outline: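 Luminescence from ONE-Glo, developed 30 min at room temperature, served as read-out of ELG1-luciferase levels. Beforehand, reporter HEK293T cells received 5-fluorouridine plus test compound for 16 hr at 37 °C.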

[18] = Nrf2 qHTS screen for inhibitors: Validation (AID 493153; active means well fitted inhibition curve with a large enough effect in the main read-out, with a control signal flat, not every such curve was filed as active); settings: Potency: luciferase luminescence; viability change: measured here: cytotoxicity max response
Outline: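 Luminescence from an ARE-firefly luciferase reporter in A549 cells gives Nrf2 inhibition; an earlier CellTiter-Fluor fluorescent read flags cytotoxicity. Cells in 5% FBS OPTI-MEM received compound dilution series for 18-24 h at 37°C.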

[19] = target: ATP-dependent 6-phosphofructokinase (Trypanosoma brucei brucei) (UniProt O15648); test: qHTS Assay to Find Inhibitors of T. brucei phosphofructokinase: hit validation (AID 492961);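 further: luminescence reports ADP formed as PFK phosphorylates fructose-6-phosphate with ATP; series mostly up to about 51 µM; on the % scale 0 is the no-effect control and ±100 the full control effect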
Outline: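 Measures ADP output of PFK (1.25 nM) at 0.1 mM ATP, 0.5 mM F6P, pH 8.0 TEA buffer with 5 mM MgCl2. No-enzyme wells define full inhibition; uninhibited enzyme wells define zero.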

Chromobox protein homolog 1 (Homo sapiens), sequence (P83916 whole entry, looked up): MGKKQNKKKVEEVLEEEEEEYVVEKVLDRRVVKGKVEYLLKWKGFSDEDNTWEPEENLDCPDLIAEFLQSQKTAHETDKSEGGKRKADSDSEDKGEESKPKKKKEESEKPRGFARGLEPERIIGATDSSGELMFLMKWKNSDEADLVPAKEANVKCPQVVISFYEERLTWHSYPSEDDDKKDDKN
Thioredoxin reductase 1, cytoplasmic (Rattus norvegicus), sequence (O89049 whole entry, looked up): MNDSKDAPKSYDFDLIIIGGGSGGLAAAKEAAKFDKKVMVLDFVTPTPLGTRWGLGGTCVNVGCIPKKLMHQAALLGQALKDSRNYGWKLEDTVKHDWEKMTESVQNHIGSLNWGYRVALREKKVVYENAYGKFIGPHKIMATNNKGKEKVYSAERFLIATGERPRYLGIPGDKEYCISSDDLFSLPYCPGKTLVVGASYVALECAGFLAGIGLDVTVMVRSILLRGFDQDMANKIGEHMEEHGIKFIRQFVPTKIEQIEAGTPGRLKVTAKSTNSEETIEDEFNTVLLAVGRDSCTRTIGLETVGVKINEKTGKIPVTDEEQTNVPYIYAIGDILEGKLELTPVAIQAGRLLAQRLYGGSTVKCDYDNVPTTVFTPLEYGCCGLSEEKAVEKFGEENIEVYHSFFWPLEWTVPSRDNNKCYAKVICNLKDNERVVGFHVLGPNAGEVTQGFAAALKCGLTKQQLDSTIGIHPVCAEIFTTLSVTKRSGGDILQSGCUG
D(1A) dopamine receptor (Homo sapiens), sequence (P21728 whole entry, looked up): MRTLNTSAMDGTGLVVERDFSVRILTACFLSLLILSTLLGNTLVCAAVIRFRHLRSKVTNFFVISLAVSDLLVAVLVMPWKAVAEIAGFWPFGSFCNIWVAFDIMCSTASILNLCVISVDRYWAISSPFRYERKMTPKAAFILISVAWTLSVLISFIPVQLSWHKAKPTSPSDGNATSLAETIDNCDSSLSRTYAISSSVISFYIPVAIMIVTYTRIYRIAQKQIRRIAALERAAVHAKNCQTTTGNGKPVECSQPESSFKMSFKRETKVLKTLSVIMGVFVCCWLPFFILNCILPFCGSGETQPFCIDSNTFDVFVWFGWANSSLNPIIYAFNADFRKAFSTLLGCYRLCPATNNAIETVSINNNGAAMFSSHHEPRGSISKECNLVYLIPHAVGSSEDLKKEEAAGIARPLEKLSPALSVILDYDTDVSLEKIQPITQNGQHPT
Methanococcus maripaludis chaperonin (MmCpn), sequence (Q6LX38 1-543): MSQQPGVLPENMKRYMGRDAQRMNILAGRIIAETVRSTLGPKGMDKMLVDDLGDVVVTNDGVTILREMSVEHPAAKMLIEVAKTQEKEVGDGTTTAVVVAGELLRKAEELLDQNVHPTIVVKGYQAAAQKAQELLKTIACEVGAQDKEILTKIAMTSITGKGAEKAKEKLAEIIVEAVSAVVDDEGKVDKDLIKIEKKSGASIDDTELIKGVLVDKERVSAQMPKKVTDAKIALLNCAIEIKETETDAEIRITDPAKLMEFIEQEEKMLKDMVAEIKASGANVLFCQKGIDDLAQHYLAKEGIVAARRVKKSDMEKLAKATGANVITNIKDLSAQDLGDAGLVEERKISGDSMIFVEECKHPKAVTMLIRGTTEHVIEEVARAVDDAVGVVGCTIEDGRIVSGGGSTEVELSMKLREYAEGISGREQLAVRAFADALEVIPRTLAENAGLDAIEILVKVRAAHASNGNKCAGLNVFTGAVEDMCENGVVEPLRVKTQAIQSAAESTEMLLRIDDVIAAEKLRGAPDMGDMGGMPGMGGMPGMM
Thyrotropin-releasing hormone receptor (Homo sapiens), sequence (P34981 whole entry, looked up): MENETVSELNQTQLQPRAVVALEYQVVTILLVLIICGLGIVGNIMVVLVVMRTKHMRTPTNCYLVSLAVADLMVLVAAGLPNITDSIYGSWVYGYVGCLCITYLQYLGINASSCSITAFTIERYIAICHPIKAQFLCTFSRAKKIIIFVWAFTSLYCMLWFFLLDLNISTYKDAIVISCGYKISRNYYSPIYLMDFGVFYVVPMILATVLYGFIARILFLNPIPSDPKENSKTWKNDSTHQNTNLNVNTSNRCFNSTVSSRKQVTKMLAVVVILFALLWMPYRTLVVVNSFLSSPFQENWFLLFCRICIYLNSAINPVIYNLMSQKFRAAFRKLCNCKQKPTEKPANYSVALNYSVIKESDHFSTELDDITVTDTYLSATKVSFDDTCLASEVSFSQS
Transient receptor potential cation channel subfamily V member 1 (Homo sapiens), sequence (Q8NER1 whole entry, looked up): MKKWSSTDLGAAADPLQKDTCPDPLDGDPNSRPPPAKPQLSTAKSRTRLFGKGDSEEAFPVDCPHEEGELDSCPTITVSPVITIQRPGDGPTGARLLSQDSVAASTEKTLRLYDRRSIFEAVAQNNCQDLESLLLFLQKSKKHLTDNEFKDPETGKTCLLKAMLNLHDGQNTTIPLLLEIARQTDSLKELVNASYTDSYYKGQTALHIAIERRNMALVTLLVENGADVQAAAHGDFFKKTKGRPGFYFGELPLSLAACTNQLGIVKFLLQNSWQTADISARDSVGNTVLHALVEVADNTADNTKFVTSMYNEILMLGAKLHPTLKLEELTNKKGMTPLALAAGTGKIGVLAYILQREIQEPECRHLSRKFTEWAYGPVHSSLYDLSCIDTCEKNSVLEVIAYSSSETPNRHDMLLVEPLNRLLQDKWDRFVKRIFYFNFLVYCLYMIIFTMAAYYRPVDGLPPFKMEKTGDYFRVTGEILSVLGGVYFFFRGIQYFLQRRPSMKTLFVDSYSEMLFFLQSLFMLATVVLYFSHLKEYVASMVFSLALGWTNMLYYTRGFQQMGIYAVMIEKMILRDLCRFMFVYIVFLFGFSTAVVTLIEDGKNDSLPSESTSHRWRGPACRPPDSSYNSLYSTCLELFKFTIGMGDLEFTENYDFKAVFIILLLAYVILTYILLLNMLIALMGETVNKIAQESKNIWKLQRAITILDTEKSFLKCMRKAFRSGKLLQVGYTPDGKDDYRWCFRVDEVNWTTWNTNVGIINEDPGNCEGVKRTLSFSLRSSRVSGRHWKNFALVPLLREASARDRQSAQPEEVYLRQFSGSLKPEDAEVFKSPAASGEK
ATPase family AAA domain-containing protein 5 (Homo sapiens), sequence (Q96QE3 whole entry, looked up, the tested form may be a part): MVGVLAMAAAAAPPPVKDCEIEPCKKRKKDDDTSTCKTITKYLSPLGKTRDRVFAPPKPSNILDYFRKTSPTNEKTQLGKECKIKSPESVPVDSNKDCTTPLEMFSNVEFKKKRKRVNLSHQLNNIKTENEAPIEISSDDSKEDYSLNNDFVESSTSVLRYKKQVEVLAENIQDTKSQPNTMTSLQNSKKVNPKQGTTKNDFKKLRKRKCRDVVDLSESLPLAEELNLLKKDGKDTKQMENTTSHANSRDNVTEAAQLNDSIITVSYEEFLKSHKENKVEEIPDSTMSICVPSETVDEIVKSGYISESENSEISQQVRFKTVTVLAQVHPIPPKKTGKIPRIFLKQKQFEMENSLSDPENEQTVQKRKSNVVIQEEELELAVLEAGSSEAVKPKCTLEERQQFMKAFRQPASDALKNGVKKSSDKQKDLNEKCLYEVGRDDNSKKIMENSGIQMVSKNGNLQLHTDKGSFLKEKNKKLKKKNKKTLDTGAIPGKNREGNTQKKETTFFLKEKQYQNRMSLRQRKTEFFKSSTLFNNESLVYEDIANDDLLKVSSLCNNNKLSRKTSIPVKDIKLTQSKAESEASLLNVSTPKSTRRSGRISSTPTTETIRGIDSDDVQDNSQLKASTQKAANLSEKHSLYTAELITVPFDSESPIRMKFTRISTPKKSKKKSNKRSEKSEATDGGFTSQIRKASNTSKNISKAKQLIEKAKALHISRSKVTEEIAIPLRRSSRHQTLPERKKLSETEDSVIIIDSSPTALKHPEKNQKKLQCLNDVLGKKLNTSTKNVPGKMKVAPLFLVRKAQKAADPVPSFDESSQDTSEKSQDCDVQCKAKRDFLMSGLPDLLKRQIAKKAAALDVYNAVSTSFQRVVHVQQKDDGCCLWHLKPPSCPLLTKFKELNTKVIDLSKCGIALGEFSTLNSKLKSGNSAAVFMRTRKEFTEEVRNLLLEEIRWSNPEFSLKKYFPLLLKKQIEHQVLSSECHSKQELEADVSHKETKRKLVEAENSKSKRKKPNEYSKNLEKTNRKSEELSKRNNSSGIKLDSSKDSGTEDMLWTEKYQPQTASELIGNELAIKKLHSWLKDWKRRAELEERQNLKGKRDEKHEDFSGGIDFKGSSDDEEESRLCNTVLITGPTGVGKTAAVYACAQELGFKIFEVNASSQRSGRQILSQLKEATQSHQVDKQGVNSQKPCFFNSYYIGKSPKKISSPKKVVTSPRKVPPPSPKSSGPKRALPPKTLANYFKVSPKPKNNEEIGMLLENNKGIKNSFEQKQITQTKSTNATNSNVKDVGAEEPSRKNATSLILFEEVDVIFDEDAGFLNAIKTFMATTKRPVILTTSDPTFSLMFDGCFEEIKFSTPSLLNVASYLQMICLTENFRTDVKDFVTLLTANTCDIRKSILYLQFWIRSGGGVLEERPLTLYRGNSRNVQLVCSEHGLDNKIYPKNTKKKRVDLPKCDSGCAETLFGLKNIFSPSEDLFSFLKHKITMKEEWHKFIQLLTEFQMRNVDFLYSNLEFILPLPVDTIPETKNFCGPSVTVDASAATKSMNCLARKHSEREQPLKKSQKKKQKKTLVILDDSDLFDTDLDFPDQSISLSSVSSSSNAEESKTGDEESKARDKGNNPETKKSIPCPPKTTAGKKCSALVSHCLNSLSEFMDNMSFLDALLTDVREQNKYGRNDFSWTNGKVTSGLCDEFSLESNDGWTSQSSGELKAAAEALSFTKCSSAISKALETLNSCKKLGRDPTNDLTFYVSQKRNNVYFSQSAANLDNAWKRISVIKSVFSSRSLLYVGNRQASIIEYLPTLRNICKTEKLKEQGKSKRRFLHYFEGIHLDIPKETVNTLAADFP

CCCn1c(C)c(C(=O)c2ccc3ccccc3c2)c2ccccc21
inactive: Potency [1] | Potency [2] | outcome [3] | Potency [4] | Potency [5] | Potency [6] | Potency [7] | outcome [8] | outcome [9] | outcome [10] | Potency [11] | Potency [12] | Potency [13] | Potency [14] | activation [15] -5.69% | outcome [16]

CCCN(CCC)CCc1ccc(O)c(O)c1
active: Potency [13] 1.78 µM
inactive: Potency [1] | Potency [2] | outcome [3] | Potency [4] | Potency [5] | Potency [6] | Potency [7] | outcome [8] | outcome [9] | outcome [10] | Potency [11] | Potency [12] | Potency [14] | Potency [17] | activation [15] -3.94% | Potency [18] | outcome [16]
-6.78%: viability change [18]

CC1(C(=O)O)C2CCC(O2)C1(C)C(=O)O (stereo unspecified)
inactive: outcome [3] | Potency [4] | Potency [5] | Potency [6] | outcome [8] | outcome [9] | outcome [10] | Potency [11] | Potency [12] | Potency [13]
active: Potency [1] 3.29 µM | Potency [2] 5.22 µM | Potency [7] 0.0084 µM | Potency [14] 3.66 µM | Potency [17] 7.3 µM

CC1OC1P(=O)(O)O (stereo unspecified)
inactive: Potency [1] | Potency [2] | Potency [6] | outcome [9] | outcome [10] | activation [15] -2.75%

O=C1C=CC(=O)C=C1
-5.52%: viability change [18]
inactive: Potency [1] | Potency [2] | outcome [3] | Potency [4] | Potency [6] | Potency [7] | outcome [8] | outcome [9] | outcome [10] | Potency [11] | Potency [12] | Potency [13] | Potency [14] | Potency [17] | activation [15] 0.5% | Potency [18]

CCCN(CCC)[C@H]1CCc2c(F)ccc(O)c2C1
inactive: outcome [3] | Potency [4] | Potency [5] | Potency [6] | outcome [8] | outcome [9] | outcome [10] | Potency [11] | Potency [12] | Potency [13] | Potency [14] | Potency [17] | Potency [18] | outcome [16]
active: Potency [1] 2.94 µM | Potency [2] 2.94 µM
-8.48%: viability change [18]

CC(C)CC(NP(=O)(O)O[C@@H]1O[C@@H](C)[C@H](O)[C@@H](O)[C@H]1O)C(=O)NC(Cc1c[nH]c2ccccc12)C(=O)O (stereo partly specified)
inactive: Potency [1] | Potency [2] | Potency [5] | Potency [6] | outcome [9] | outcome [10] | activation [15] 1.38%

O=P(O)(O)C(Cl)(Cl)P(=O)(O)O
inactive: Potency [1] | Potency [2] | Potency [6] | outcome [9] | outcome [10] | Potency [19]

CN1C2CCC1CC(OC(c1ccccc1)c1ccccc1N)C2 (stereo unspecified)
inactive: Potency [1] | Potency [2] | outcome [3] | Potency [4] | Potency [5] | Potency [6] | outcome [8] | outcome [10] | Potency [11] | Potency [12] | Potency [13] | Potency [14] | Potency [17] | Potency [18] | outcome [16]
-4.19%: viability change [18]

O=C1CC[C@@]2(O)C3Cc4ccc(O)c5c4C2(CCN3CC2CC2)[C@H]1O5 (stereo partly specified)
-12.7%: viability change [18]
inactive: Potency [1] | Potency [2] | outcome [3] | Potency [4] | Potency [6] | Potency [7] | outcome [8] | outcome [9] | outcome [10] | Potency [11] | Potency [12] | Potency [13] | Potency [19] | Potency [14] | Potency [17] | Potency [18]
